An excerpt weighted towards active compounds, which were near 7.5% of everything screened.
HCMV inh – inhibitors of human cytomegalovirus; HFF cells, HCMV-luciferase reporter, 72 h; active compounds read low; AID 1259415; activity change, negative = inhibition, % at 57.5 µM; actives 4.5% (n = 410,000); in the data active means activity change below about -60%; inconclusive means no clear call, values can overlap the other calls; inactive means above about -39%
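Cell-based, HFFs, 1000 cells/well, 16 h 37C; cpds in DMSO + HCMV-luc, MOI 1 PFU/cell; 72 h 37C; OneGlo luminescence after 5 min RT; norm. to buffer vs Salinomycin 10uM.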
HCV inh – blocks hepatitis C virus. Huh7.5.1 HCVcc-Cre infection, luciferase reporter, 44 h. Potency, µM (series often up to 41.8 µM), for inactives: at the highest dose activity change, negative = inhibition, hits mostly inhibitors. actives 3.4% (n = 340,000). AID 651820; further: potency means the concentration at half of the fitted maximal effect
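Whole-lifecycle infectious HCVcc-Cre system; cells 1,000/well, compound then virus (~0.5 moi) added 4 h after plating, 44 h culture. Luciferase read 15 sec following 15 min substrate incubation, room temp.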
Vaccinia Venus – vaccinia inhibition (Venus reporter); Vaccinia virus Venus reporter expression, fluorescence; Potency, µM (highest dose often 36.5 µM), inactives show top-dose activity change, negative = inhibition, hits mostly inhibitors; actives 0.46% (n = 330,000); calls by dose curve; tested in A549 cells; further: potency means the concentration at half of the fitted maximal effect; nearly all actives have a fitted effect of over 30% in size
Giardia FBPA inh – blocks Giardia fructose-bisphosphate aldolase activity | A8B2U2 | purified Giardia FBPA | Potency, µM (series often up to 59.6 µM), for the others: at the highest dose activity, negative = inhibition, most hits filed as inhibitors | actives 0.71% (n = 290,000); further: potency means the concentration at half of the fitted maximal effect; nearly all actives have a fitted effect of over 55% in size
Target sequence (A8B2U2 whole entry, looked up): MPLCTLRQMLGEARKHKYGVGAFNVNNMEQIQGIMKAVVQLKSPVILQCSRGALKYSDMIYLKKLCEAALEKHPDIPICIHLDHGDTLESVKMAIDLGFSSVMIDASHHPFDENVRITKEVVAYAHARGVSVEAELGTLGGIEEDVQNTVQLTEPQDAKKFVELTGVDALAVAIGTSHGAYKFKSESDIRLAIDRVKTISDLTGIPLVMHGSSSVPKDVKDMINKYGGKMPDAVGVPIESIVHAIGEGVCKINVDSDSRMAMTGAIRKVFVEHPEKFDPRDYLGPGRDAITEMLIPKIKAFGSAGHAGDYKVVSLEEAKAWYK
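40 nM FBPA preincubated 10 min at RT with compound (up to 57.5 uM final), then substrate plus GAPDH/TPI/NAD/arsenate coupling and diaphorase/resazurin added. Fluorescence read after 20 min at RT, 525/598 nm.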
FMDV antiviral – blocks foot and mouth disease virus; FMDV antiviral cell-based qHTS; Potency, µM (highest dose often 57.9 µM), inactives show top-dose activity change, negative = inhibition, actives largely listed as inhibitors; actives 1.2% (n = 410,000); AID 1159524; calls by dose curve; tested in HEK293T cells; further: read-out not given here; potency means the concentration at half of the fitted maximal effect; nearly all actives have a fitted effect of over 45% in size
VACV mCherry inh – inhibitors of vaccinia virus infection (mCherry reporter signal) | AID 720579 | Potency, µM (highest dose often 36.5 µM), for inactives: at the top dose activity change, negative = inhibition, usual class: inhibitors | Vaccinia virus mCherry reporter infection, fluorescence | actives 0.63% (n = 310,000); calls by dose curve; tested in A549 cells; further: potency means the concentration at half of the fitted maximal effect; nearly all actives have a fitted effect of over 35% in size
* = called active by the depositor. Unless noted, the call rests on the fitted dose curve; in most records, active means well fitted curve in the direction sought with a large enough effect; inconclusive means small, poorly fitted or top-dose-only effect, or another doubt; inactive means no such curve, though single readings can be large; an effect the other way counts as inactive or inconclusive. On the % scale 0 is the no-effect control and ±100 the full control effect.

COc1ccc([N+](=O)[O-])cc1NC(=O)CSCc1ccc(Br)cc1 was read as HCMV inh 15, HCV inh inconclusive, Vaccinia Venus -15%, Giardia FBPA inh -15%, FMDV antiviral -29% and VACV mCherry inh -26%.
For O=C(O)c1cccc(N2C(=O)c3cccc4cccc(c34)C2=O)c1 the results were HCMV inh 35, HCV inh 26%, Vaccinia Venus -18%, Giardia FBPA inh 17%, FMDV antiviral 5% and VACV mCherry inh -14%.
Cc1c(C)c2ccc(OCC(=O)N(C)C3CCS(=O)(=O)C3)c(C)c2oc1=O (stereo not given) was read as HCMV inh 37, HCV inh -21% and FMDV antiviral 33%.
O=S(=O)(c1ccc2ccccc2c1)N1CCN(c2ccc(O)cc2)CC1 was read as HCMV inh -66*, HCV inh inconclusive and FMDV antiviral 29%.
For CCCCNC(=S)Nc1ccc2nc(N3CCN(CC)CC3)cc(C)c2c1 the results were HCMV inh -17, HCV inh 13µM*, Vaccinia Venus -27%, Giardia FBPA inh 1%, FMDV antiviral -17% and VACV mCherry inh -17%.
For O=C(Nc1ccccc1N1CCCCC1)c1ccc(F)c(S(=O)(=O)N2CCOCC2)c1 the results were HCMV inh -35, HCV inh 10µM*, Vaccinia Venus -1%, FMDV antiviral 1% and VACV mCherry inh 1%.
Fc1ccc(NC(=S)Nc2cccc(Cl)c2)cc1 was read as HCMV inh -73*, HCV inh inconclusive, Giardia FBPA inh -14% and FMDV antiviral 41%.
COC(=O)c1[nH]c2cc(OC)ccc2c1NC(=O)CCN1CCN(c2ccccc2)CC1 was read as HCMV inh -3, HCV inh -12%, Giardia FBPA inh 4% and FMDV antiviral -11%.
c1ccc2c(c1)nnn1c3ccccc3nc21 was read as Giardia FBPA inh 3%.
Screening Cc1ccc(NS(=O)(=O)c2ccccc2)c2c1CC(C)(C)O2 returned HCMV inh -16, HCV inh 10µM*, Vaccinia Venus -11%, Giardia FBPA inh inconclusive, FMDV antiviral 12% and VACV mCherry inh -20%.
COc1ccc(CN2CC[C@H]3C=CC[C@@H](C(=O)Nc4ccccc4)[C@H]3C2=O)cc1OC was read as Vaccinia Venus -14% and VACV mCherry inh -25%.
Screening CCN(CC)c1ccc(NC(=O)c2cccc(F)c2)c(C)c1 returned HCMV inh -26, HCV inh inconclusive, Giardia FBPA inh -2% and FMDV antiviral -2%.
For O=c1cc(N2CCOCC2)c2ccccc2o1 the results were HCMV inh 15, HCV inh 16%, Vaccinia Venus -15%, Giardia FBPA inh -2% and VACV mCherry inh inactive.
`O=C(OCn1ncc(Cl)c(Cl)c1=O)c1ccc(F)cc1` gave Giardia FBPA inh 3%.
`CC(=O)c1ccc(N2CCC(c3cc(-c4ccc(Cl)cc4Cl)n[nH]3)CC2)c([N+](=O)[O-])c1` gave HCMV inh -60*, HCV inh 11µM*, Giardia FBPA inh 0% and FMDV antiviral 20µM*.
CCCC1(c2ccccc2)NC(=O)N(CC(=O)NCc2ccc(OC)cc2)C1=O (stereo not given) was read as HCMV inh inconclusive, HCV inh -18%, Giardia FBPA inh 6% and FMDV antiviral -16%.
Screening CC(O)(COc1ccccc1)c1ccc2c(c1)CN(Cc1cccn1-c1ccccn1)CCO2 (stereo not given) returned Vaccinia Venus -1%, FMDV antiviral -13% and VACV mCherry inh -13%.
O=C(O)C1CCN(C(=O)COc2ccc3c(c2)oc(=O)c2ccccc23)CC1 was read as HCMV inh 0, HCV inh inconclusive, Vaccinia Venus -4%, Giardia FBPA inh 6%, FMDV antiviral -6% and VACV mCherry inh 3%.
`Cc1cccc2cc3c(NC(=O)C(C)(C)C)nn(CC(C)C)c3nc12` gave HCMV inh 15, HCV inh 2%, Vaccinia Venus -3%, Giardia FBPA inh 6%, FMDV antiviral -17% and VACV mCherry inh inactive.

Screening results deposited in PubChem BioAssay by National Center for Advancing Translational Sciences (NCATS).
